From PubChem BioAssay AID1851 (National Center for Advancing Translational Sciences (NCATS), 2009) come the findings set out here.

Among all 16,000 compounds or so, about 5,100 (32%) were called active. Another 25% or so got no clear call; they are omitted. Calls come from the whole dose curve; as a rule, active = well fitted curve in the direction sought with a large enough effect; inconclusive = small, poorly fitted or top-dose-only effect, or effect the other way; inactive = no such curve, though single readings can be large or run the other way. Some of the results follow.
% is set by controls: 0 for no effect and ±100 for the full control effect.

Sequence of Cytochrome P450 3A4 (Homo sapiens) (P08684 whole entry, looked up): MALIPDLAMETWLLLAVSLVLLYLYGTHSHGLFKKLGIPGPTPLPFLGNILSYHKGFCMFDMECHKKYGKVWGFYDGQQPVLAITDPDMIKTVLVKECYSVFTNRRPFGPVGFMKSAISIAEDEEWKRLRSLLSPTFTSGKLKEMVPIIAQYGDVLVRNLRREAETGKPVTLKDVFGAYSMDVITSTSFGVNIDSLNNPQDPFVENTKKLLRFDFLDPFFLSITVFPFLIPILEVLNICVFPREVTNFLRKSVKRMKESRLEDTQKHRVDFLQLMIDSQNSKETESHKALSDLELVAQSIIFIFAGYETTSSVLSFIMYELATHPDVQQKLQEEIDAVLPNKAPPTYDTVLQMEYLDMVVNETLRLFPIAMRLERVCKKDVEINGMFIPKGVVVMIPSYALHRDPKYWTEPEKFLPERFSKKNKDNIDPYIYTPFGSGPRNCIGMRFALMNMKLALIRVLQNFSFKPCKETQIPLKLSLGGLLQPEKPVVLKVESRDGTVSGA

This assay has as its target Cytochrome P450 3A4 (Homo sapiens) (UniProt P08684). Put plainly: Cytochrome panel assay with activity outcomes. The settings on record: recombinant CYP, pro-luciferin dealkylation, luminescence, p450-cyp3a4; series mostly up to 57.1 µM; activity, negative = inhibition: at the top concentration.
As to `COc1cccc(/C=N/NC(=O)c2c(-c3ccccc3)noc2C)c1`, the activity, negative = inhibition was -3.56% [at 2.29 µM] (inactive).
Same read-out and setting: the result for `Cn1cc(C(=O)N/N=C/C(Br)=C\c2ccccc2)ccc1=O` reads -21.8% (inactive).
As to `COc1cccc(-c2cncnc2-n2ccnc2)c1`, the AC50 was 0.316 µM (active).
With `COC(=O)C/C=C\[C@@H](C)[C@@H](/C=N\O[C@@H](C)CN1CCCc2nc(C)c(C)cc21)NS(=O)(=O)c1ccc(C)cc1`, the activity, negative = inhibition is -80.9% [at 11.4 µM] (inactive).
In the case of `CSc1nnc(-c2sccc2OCc2ccccc2)n1C`, the “activity, negative = inhibition” value was -26.2% (inactive).
In the case of `CCc1c(C)sc(NC(=O)OC)c1C(N)=O`, the “activity, negative = inhibition” value is 19.8% (inactive).
The same measure, in the same setting: the result for `COC(=O)N1CCC2(CCCN(Cc3cc(C(F)(F)F)cc(C(F)(F)F)c3)C2)CC1` reads -0.66% (inactive); that for `O=C1C2C3C=CC(C3)C2C(=O)N1/N=C/c1cn(Cc2ccccc2)c2ccccc12` (configuration not stated), -22.4% [at 11.4 µM] (inactive).
For the compound `Clc1ccccc1-c1nc(NC2CCNCC2)c2ccccc2n1`, the “activity, negative = inhibition” value is -3.64% (inactive).
For `c1ccc(Nc2nc(-c3ccc4c(c3)OCO4)nc3ccccc23)cc1`, the AC50 is 5.01 µM (active).
For the compound `CCCCNC(=O)Cc1coc2ccc3ccccc3c12`, the AC50 was 4.47 µM (active).
On to `O=C(N/N=C/c1ccc2c(c1)OCO2)/C(=C/c1ccc2c(c1)OCO2)NC(=O)c1ccccc1`, for which the AC50 was 1.12 µM (active).
Take `CN(C)CN1CSC(=S)N(CN(C)C)C1`: the activity, negative = inhibition was -11.6% [at 11.4 µM] (inactive).
The same measure, in the same setting: the result for `O=C(NCc1cccnc1)[C@@H]1[C@@H](C(=O)O)[C@H]2CC[C@@H]1O2` reads -23.9% [at 11.4 µM] (inactive).
With `CCOC(=O)[C@]1(CC(=O)O)CCCC1=O`, the activity, negative = inhibition is -3.51% [at 11.4 µM] (inactive).
Regarding `CCc1c2c(nc3cccc(C(C)C)c13)-c1cccc(=O)n1C2`, the AC50 was 15.8 µM (active).
In the case of `O=C(O)[C@H]1C[C@@H](CP(=O)(O)O)CCN1`, the “activity, negative = inhibition” value was 8.39% (inactive).
Take `CC1(C)Cc2c(sc3nc(-c4ccccc4)n(N)c(=O)c23)CO1`: the “activity, negative = inhibition” value is -13.6% (inactive).
For the compound `CN(Cc1ccco1)c1ccnc(-c2cccc(NS(C)(=O)=O)c2)n1`, the AC50 is 6.31 µM (active).
As for `O=C(NC1CCCC1)c1cnn2c(C(F)(F)F)cc(-c3ccco3)nc12`, the AC50 was 14.1 µM (active).
Turning to `CC1Cc2ccccc2N1C(=O)CSCC(=O)O` (configuration not stated), the “activity, negative = inhibition” value was -12.7% (inactive).
Same read-out and setting: in the case of `CN(C)c1ccc(NC(=O)c2cccc(N3C(=O)C4C5C=CC(C5)C4C3=O)c2)cc1` (configuration not stated) it was -26% (inactive).
As to `C[C@@H](C(=O)NCc1ccccn1)[C@H]1C[C@]1(C)[C@H](NC(=O)OCc1ccccc1)c1ccccc1`, the AC50 was 5.01 µM (active).
Turning to `C[C@@H](CSC(=N)N)C(N)=O`, the activity, negative = inhibition is -8.21% [at 11.4 µM] (inactive).
On to `O=C(NCc1ccccc1)c1onc(CSc2ccc(F)cc2)c1C(=O)NCCCN1CCOCC1`, for which the AC50 is 2.51 µM (active).
For the compound `COc1ccc(NC(=O)N(C2CCCCC2)C(C)c2cccnc2)c(OC)c1` (configuration not stated), the AC50 is 10 µM (active).
Still for that read-out and setting: in the case of `O=C(CC(=O)c1ccncc1)c1ccccc1` it was 3.16 µM (active).
As for `CO[C@H]1COC(=O)CCC[C@H](C)[C@H](OC)COC(=O)C/C=C\[C@@H]1C`, the “activity, negative = inhibition” value was -29.6% [at 11.4 µM] (inactive).
As for `O=C(c1cc(C(F)(F)F)cc(C(F)(F)F)c1)N1CCC[C@@]2(CCN(c3ccccn3)C2)C1`, the AC50 is 3.98 µM (active).
Turning to `COc1ccc(OC)c(NC(=O)[C@H]2CC=CC[C@H]2C(=O)O)c1`, the “activity, negative = inhibition” value was -12% (inactive).
Consider `C#CCCCO/N=C1/C[C@@H](O)[C@@H](O)[C@@H]2[C@@H]3C(=O)N(CC)C(=O)[C@H]3CC[C@@H]12`, for which the activity, negative = inhibition was -23.5% [at 11.4 µM] (inactive).
Still for that read-out and setting: in the case of `Cn1c(=O)[nH]c(=O)c2c1nc(NCCCO)n2CCCc1ccccc1` it was -24.3% (inactive).
On to `COc1ccc(NC(=O)C(c2ccc(OC)cc2)N(C)C(=O)CNC(C)=O)cc1` (configuration not stated), for which the “activity, negative = inhibition” value is -11.9% (inactive).
Regarding `CCC/C=C(\CCC)C(NC(=O)OCC(C)C)c1ccc(C(=O)OC)cc1` (configuration not stated), the AC50 was 12.6 µM (active).
Still for that read-out and setting: the result for `COc1cccc(N=Cc2c[nH][nH]c2=O)c1` reads 14.1 µM (active); that for `Cc1cnc(CNc2ncncc2-c2c(C)noc2C)cn1`, 12.6 µM (active).
Take `O=C(CCN1C(=O)C2C3C=CC(C3)C2C1=O)N1CCN(c2cccc(Cl)c2)CC1` (configuration not stated): the AC50 was 1.12 µM (active).
On the same count and under the same terms, in the case of `Cc1nn(C)cc1C(C(=O)NC1CCCCC1)N(C(=O)Cc1cccs1)c1ccc(C(C)C)cc1` (configuration not stated) it was 2.51 µM (active).
Consider `COc1ccccc1CNc1ncnc2ccc(-c3ccccc3C#N)cc12`, for which the concentration at half-maximal activity (AC50) was 3.98 µM (active).
The same measure, in the same setting: the result for `COC(=O)C/C=C\[C@@H](C)[C@@H](/C=N\O[C@@H](C)c1cn([C@H](CO)Cc2ccccc2)nn1)OC` reads 3.98 µM (active).
As to `CCC(=S)/C=C1\Sc2ccc3ccccc3c2N1CCCS(=O)(=O)O`, the “activity, negative = inhibition” value is -15.7% (inactive).
For the compound `Cc1nonc1NC(=O)N1CCCC1`, the “activity, negative = inhibition” value is 29.8% (inactive).
Take `O=C(O)CSSCC(=O)O`: the activity, negative = inhibition was -6.12% [at 11.4 µM] (inactive).
The same measure, in the same setting: the result for `COc1ccc(N2CCN(C(=N)/C(C(C)=O)=C(\C)O)CC2)cc1` reads -4.11% [at 2.29 µM] (inactive); that for `Oc1cc(O)c2c(c1)O[C@@H](c1ccc(O)c(O)c1)[C@H](O[C@@]1(c3cc(O)c(O)c(O)c3)Oc3cc(O)cc(O)c3[C@H](O)[C@@H]1O)C2`, -19.7% [at 11.4 µM] (inactive).
With `Cc1ccc(S(=O)(=O)ON=C2CCN(S(=O)(=O)c3ccccc3)CC2)cc1`, the “activity, negative = inhibition” value is 9.52% (inactive).
For the compound `COc1ccc(O[C@H]2C=C[C@@H](c3ccccc3)O[C@H]2CO/N=C(/C)CCC(=O)OC[C@@H]2O[C@H](c3ccccc3)C=C[C@@H]2Oc2ccc(OC)cc2)cc1`, the AC50 is 3.98 µM (active).
On the same count and under the same terms, the result for `N[C@H](C(=O)O)C1[C@H](C(=O)O)[C@H]1C(=O)O` (some centres not stated) reads “inactive”.
Take `CCc1nnc(NC(=O)C2Cc3ccccc3CN2S(=O)(=O)c2ccc(C)cc2)s1` (configuration not stated): the concentration at half-maximal activity (AC50) was 6.31 µM (active).
As for `COc1cc(C(=O)NCCC(C)C)c([N+](=O)[O-])cc1OC`, the half-maximal activity concentration (AC50) was 15.8 µM (active).
Take `CCS(=O)(=O)N1CCC(C(=O)NCc2ccc(F)cc2Cl)CC1`: the “activity, negative = inhibition” value was -27.7% (inactive).
With `CN(C)CC(O)COc1cccc(OCC(O)CN(C)C)c1` (configuration not stated), the “activity, negative = inhibition” value was -0.983% (inactive).
On the same count and under the same terms, in the case of `Cc1cc(C)c[n+](CC(=O)c2cc3ccccc3oc2=O)c1` it was -13.7% (inactive); in that of `CCn1nccc1C(=O)Nc1nc2ccccc2n1CCN1CCCCC1`, -23.3% (inactive).
Same read-out and setting: the result for `O=C1[C@@H]2[C@@H](C(=O)N1c1ccc(OCc3ccccc3)cc1)[C@@H]1c3ccccc3[C@@H]2[n+]2ccccc21` reads -9.33% [at 11.4 µM] (inactive).
For `CCOc1c(OC(C)=O)ccc(/C=C/c2ccc3cccc(OC(C)=O)c3n2)c1[N+](=O)[O-]`, the AC50 was 10 µM (active).
`CCOCC(=O)Nc1cc(-c2cn3cccnc3n2)ccc1C`: the “activity, negative = inhibition” value is 24.8% (inactive).
For the compound `c1ccc2c(NC3CC3)nc(-c3ccoc3)nc2c1`, the AC50 was 3.98 µM (active).
In the case of `COC(=O)c1cccc(NC(=O)/C=C/c2cccc([N+](=O)[O-])c2)c1`, the AC50 was 10 µM (active).
With `O=C(CSc1nc2nc(-c3cccs3)cc(C(F)(F)F)c2c(=O)[nH]1)NCc1ccco1`, the AC50 is 14.1 µM (active).
The same measure, in the same setting: the result for `CN(Cc1ccco1)c1ncnc2ccc(-c3ccccc3C(F)(F)F)cc12` reads 15.8 µM (active).
On the same count and under the same terms, in the case of `COCCn1c(=O)c(-c2cc(F)cc(F)c2)nc2cnc(OC)nc21` it was 15.8 µM (active).

What is called AC50 is the concentration at which the activity in the assay is half-maximal.
